Hits are enriched below; roughly 3.5% of the tested compounds scored in any of these assays.
BoNT-A LC inh2: BoNT A light chain protease inhibition. AID 588499. actives 0.17% (n = 360,000). inhibition, % at 10 µM. multiplex microsphere protease substrate cleavage, flow cytometry; further: plate controls were buffer without enzyme for full effect and enzyme alone for no effect
Autofluor counter: compound fluorescence in toxin protease inhibitor counterscreen | compound autofluorescence counterscreen, microsphere flow cytometry; active compounds read high | fluorescence intensity (test concentration not listed) | actives 3.1% (n = 360,000) | AID 624483; in the data active means fluorescence intensity above about 16000; inconclusive means no clear call, values can overlap the other calls
Anthrax LF inh2: inhibitors of Bacillus anthracis lethal factor protease; actives 0.12% (n = 360,000); inhibition, % at 10 µM; AID 588501; multiplex microsphere protease cleavage assay, LF; P15917; further: plate controls were buffer without enzyme for full effect and enzyme alone for no effect
Target sequence (P15917 whole entry, looked up): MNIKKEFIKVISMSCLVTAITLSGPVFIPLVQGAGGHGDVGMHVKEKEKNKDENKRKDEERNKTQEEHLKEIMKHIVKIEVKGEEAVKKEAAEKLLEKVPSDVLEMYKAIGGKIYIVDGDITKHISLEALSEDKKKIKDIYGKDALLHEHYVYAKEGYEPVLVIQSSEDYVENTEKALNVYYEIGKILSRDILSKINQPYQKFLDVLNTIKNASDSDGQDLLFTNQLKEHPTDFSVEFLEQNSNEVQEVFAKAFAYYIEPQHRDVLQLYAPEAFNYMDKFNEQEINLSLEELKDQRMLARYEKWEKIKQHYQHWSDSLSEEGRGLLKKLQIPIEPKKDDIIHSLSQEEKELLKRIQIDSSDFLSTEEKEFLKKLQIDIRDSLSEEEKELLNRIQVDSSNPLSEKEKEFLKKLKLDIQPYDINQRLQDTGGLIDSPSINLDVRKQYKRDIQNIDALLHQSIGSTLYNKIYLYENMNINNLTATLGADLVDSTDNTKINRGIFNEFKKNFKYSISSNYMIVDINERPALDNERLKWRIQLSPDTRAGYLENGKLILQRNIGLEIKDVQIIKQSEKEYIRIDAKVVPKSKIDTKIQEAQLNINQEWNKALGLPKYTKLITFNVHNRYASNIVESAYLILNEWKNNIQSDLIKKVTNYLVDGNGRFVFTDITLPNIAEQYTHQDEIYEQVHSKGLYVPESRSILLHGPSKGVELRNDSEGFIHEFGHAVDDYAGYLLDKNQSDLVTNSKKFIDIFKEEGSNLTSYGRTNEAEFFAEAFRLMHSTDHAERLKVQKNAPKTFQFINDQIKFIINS
BJeLR viability: kills HRASV12-expressing BJeLR cells; BJeLR (HRASV12) viability, CellTiter-Glo ATP luminescence, 48 h; inhibition, % (test concentration not listed); actives 0.17% (n = 300,000); AID 1554; in the data active means inhibition above about 50%; inconclusive means no clear call, values can overlap the other calls
BoNT F protease: inhibitors of Botulinum neurotoxin F light chain protease | Multiplex microsphere protease cleavage assay, flow cytometry | inhibition, % at 10 µM | actives 0.22% (n = 360,000); in the data active means inhibition above about 35%, passing the limit was not always enough; inconclusive means no clear call, values can overlap the other calls; further: plate controls were buffer without enzyme for full effect and enzyme alone for no effect
Starred values were filed as active, the others as inactive; ? = inconclusive; . = no result shown. Unless noted, no stated cut-off is given here; in the data, active means inhibition above about 30%; inconclusive means no clear call, values can overlap the other calls; inactive means below that.

SMILES	BoNT-A LC inh2	Autofluor counter	Anthrax LF inh2	BJeLR viability	BoNT F protease
COc1ccc(C(C)(O)c2nc(-c3ccccc3OC)cs2)cc1 (stereo unspecified)	0	2853	-3	.	6
CCC(=NCCN1CCOCC1)c1c(O)n(C2CCCCC2)c(=O)[nH]c1=O	1	5537	-2	-1	9
C[C@H](NC(=O)C1CCN(C(=O)[C@@H]2CCCN2C(=O)OC(C)(C)C)CC1)C(=O)NCc1ccc(F)cc1	0	5563	-1	.	0
CNC(=O)CCCc1nc(-c2ccccc2Cl)no1	-6	17469*	-5	1	-10
O=C(NCc1ccccc1)C1C2C=CC3(CN(Cc4cccnc4)C(=O)C13)O2 (stereo unspecified)	2	19359*	-2	-13	1
CCCCn1c(O)c(C(C)=Nc2cccc(C(=O)O)c2)c(=O)[nH]c1=O	?	21668*	0	6	0
Cn1nc(C(=O)NCc2ccc(F)cc2)c2ccccc2c1=O	2	22634*	-3	2	0
CCN(CC)Cc1c(O)ccc2c(=O)c(-c3ccccc3OC)coc12	-3	4020	7	0	?
COc1ccccc1NC(=O)NC(N)=O	0	21653*	0	-2	-3
COc1cccc(C(NC(C)=O)c2nc(-c3ccccc3)cs2)c1 (stereo unspecified)	0	3462	6	.	0
COc1ccc(-c2csc(N(CC3CCCO3)C(=O)c3cccs3)n2)cc1 (stereo unspecified)	?	22735*	-2	0	-4
CC(=NNC1=NCCN1)c1cnn(C2=NCCN2)c1C	0	5347	-1	.	2
O=C(O)C(Cc1ccc(O)cc1)N1C(=O)c2c(Cl)c(Cl)c(Cl)c(Cl)c2C1=O (stereo unspecified)	.	.	.	-4	.
COc1ccc(/C=N/n2cnnc2)cc1COc1ccccn1	-1	23503*	-1	4	-1
Cc1cc(C)nc(NS(=O)(=O)c2ccc(N3C(=O)C4CC=C(Cl)CC4C3=O)cc2)n1 (stereo unspecified)	4	18775*	-3	.	2
CSc1nc(N)nc(SCC(=O)CC(=O)OC(C)C)c1C#N	?	20850*	0	-3	-3
CCNc1ccc(Br)cc(C(=O)/C=C/c2ccccc2Cl)c1=O	52*	16998*	45*	-10	19
CC(C)(C)n1ncc2c(=O)n(CC(=O)N3CCc4ccccc43)cnc21	0	3262	2	-6	-6
O=c1nc(N2CCCCC2)nc2n1CCO2	1	2533	-1	0	5
CC(=O)NC1(C(F)(F)F)NC(=O)N(C2CCCCC2)C1=O (stereo unspecified)	0	22952*	-1	-11	3
Cc1ccccc1NC(=S)N(CCCN1CCOCC1)Cc1ccccn1	5	2551	0	15	39*
O=C(Nc1ccccc1C(F)(F)F)c1cccnc1	-1	3951	-4	-6	-2
CCCCn1c(CN(Cc2ccccc2)Cc2ccccc2)nc2c1c(=O)n(C)c(=O)n2C	0	3264	-7	-2	1
CCCN(CCC)CC(=O)Nc1cccc2c1OCO2	-1	2554	-2	0	-11
CC1(C(=O)NS(=O)(=O)c2ccc(Cl)cc2)CCN1C(=O)C1(c2ccc(Cl)cc2)CCC1 (stereo unspecified)	0	3816	4	.	-10
SMILES	BoNT-A LC inh2	Autofluor counter	Anthrax LF inh2	BJeLR viability	BoNT F protease
Cc1cc2cc(CN3C(=O)c4ccccc4C3=O)ccc2n1C	88*	2185	13	-4	-57
CNC(=O)CSc1nc2nn(-c3ccccc3)c(=O)c-2c2n1CCCCC2	-3	21375*	-1	-5	-2
c1ccc(C2OC3c4cccc5cccc(c45)C3N2c2ccccc2)cc1 (stereo unspecified)	?	22884*	-4	-4	-4
Cc1nn(C)cc1/C=N/O	9	16844*	-9	-2	12
C=C1[C@@H](OC(C)=O)C=C[C@@]2(C)C=CC(=O)[C@@](C)(OC(C)=O)[C@@H]2[C@@H](OC(C)=O)[C@]2(O)[C@@H](C)C(=O)O[C@H]2[C@H]1Cl	-1	5473	10	.	9
CC(C)(C)c1cc(NCCCn2ccnc2)n2ncc(-c3ccccc3)c2n1	.	.	.	-10	.
CCOC(=O)Nc1ccc(OC(=O)Oc2ccc(NC(=O)OCC)cc2)cc1	0	3468	6	.	2
C=CCn1c(O)c(C(CC)=Nc2ccccc2NC(=O)CC)c(=O)[nH]c1=O	?	20357*	-3	-11	1
COc1ccc2c(c1)CCc1c(C(=O)NCCCn3ccnc3)noc1-2	1	22596*	-2	-8	0
O=C(NCc1ccccn1)c1cccs1	?	17079*	-1	10	-4
CCN1CCN(C(c2cccs2)C(C)NC(=O)c2ccccc2OC)CC1 (stereo unspecified)	-1	4804	2	8	-4
O=S(=O)(c1ccccc1)N1CCN(C(=S)NC2CCCC2)CC1	-1	4430	2	.	-2
COc1cccc(CNC(=O)[C@@H]2CCCN2C(=O)[C@H]2CCCCN2C(=O)OC(C)(C)C)c1	0	6303	7	.	3
CC(C)(C)c1ccc(C(=O)N2CCC2(C)C(=O)NCc2ccc3c(c2)OCO3)cc1 (stereo unspecified)	-1	3759	-5	.	-7
Cc1ccc(S(=O)(=O)NCCC2=CCCCC2)cc1	0	?	2	.	-5
CC(=O)C(Sc1nc(N(C)C)nc(N(C)C)n1)C(=O)Nc1ccccc1 (stereo unspecified)	0	4768	-2	6	-5
CC(C)CCN=Cc1c(O)n(-c2ccccc2)c(=O)c2ccccc12	?	22931*	-1	8	1
C[C@H](CO)N1C[C@H](C)[C@@H](CN(C)C(=O)NC2CCCCC2)Oc2c(NC(=O)C3CCCCC3)cccc2C1=O	0	3325	-5	.	1
COc1ccc(N2CCN(Cc3nc(N)nc(Nc4ccc(C)c(Cl)c4)n3)CC2)cc1	-1	21102*	-5	0	-2
O=C(CCCn1c(=S)[nH]c2cc3c(cc2c1=O)OCO3)N1CCN(c2ncccn2)CC1	?	20894*	-2	-2	4
CCOC(=O)c1cc(CC)sc1NC(=O)COC	2	18881*	0	-12	2
O=C(Cc1ccc(-n2c(=S)[nH]c3ccccc3c2=O)cc1)N1CCC(N2CCCCC2)CC1	-2	23979*	1	1	-3
ONC(=Nc1ccc(Cl)cc1)c1ccccc1	1	22689*	-2	3	1
O=C(CN1CCOCC1)Nc1cccc(Cl)c1Cl	?	23826*	1	.	-9
Cc1cc(N2C(=O)C(O)=C(C(=O)c3cccs3)C2c2ccccc2)no1 (stereo unspecified)	-3	17508*	-2	-12	-7
COC(=O)c1cnn(C(=O)c2cc(OC)ccc2Br)c1N	1	23297*	-2	-5	-2
Cc1cccc(N2CCN(C(=O)c3cn(C)c(=O)c4c3c3ccccc3n4C)CC2)c1C	0	23203*	-3	-5	0
CC(C)CC(N)c1csc(Nc2cnccn2)n1 (stereo unspecified)	0	3708	4	.	-2
